In PubChem BioAssay (Tox21):
Values joined by “and” are separate entries in the source; they are usually repeats but may differ in a detail not shown here. Equal entries are not always repeated. Inconclusive results are not listed. Where a structure was tested more than once in an assay, its records may differ in their call. Active and inactive are the calls of the source. Calls follow the shape of the dose curve; as a rule, active = well fitted cell-killing curve with a large enough effect in the repeat runs; inconclusive = weak or mixed curves, or effect the other way; inactive = no such curve, though single readings can be large or run the other way.

Experiment: qHTS assay to identify small molecule agonists of the farnesoid-X-receptor (FXR) signaling pathway - cell viability counter screen (AID 743218); also: nearly all actives have a fitted effect of over 45% in size
Conditions: FXR-bla HEK293T viability, CellTiter-Glo luminescence, 16 h; series mostly up to 62.6 µM; viability change, negative = cytotoxic: at the top concentration
Text: U.S. Tox21 Program National Center for Advancing Translational Sciences [NCATS] NIH Chemical Genomics Center [NCGC] U.S. Environmental Protection Agency [EPA] National Institutes of Environmental Health Sciences [NIEHS] National Toxicology Program [NTP] U.S. Food and Drug Administration [FDA] Tox21 Assay Overview: The farnesoid-X-receptor (FXR), a nuclear hormone receptor, is highly expressed in liver, intestine, kidney and adrenal cortex. Natural ligands of FXR are the bile acids (Cholic acid, Chenodeoxy cholic acid etc). FXR is an important regulator of diverse metabolic pathways, including the bile acid homeostasis, lipid and glucose metabolisms. FXR regulates the expression of target genes by binding either as a monomer or as a heterodimer with the retinoid X receptor (RXR). Numerous studies have reported that FXR exerts protective function during cholestasis, diabetes, liver regeneration, and cancer. To identify compounds that activate FXR signaling, GeneBLAzer FXR-UAS-bla HEK 293T cell line (Invitrogen, Carlsbad, CA) containing a beta-lactamase reporter gene under the control of a UAS response element was used to screen the Tox21 10K compound library. The cytotoxicity of the Tox21 compound library against the FXR-bla cell line was tested in parallel by measuring the cell viability using CellTiter-Glo assay in the same wells.
Tox21 Assay Protocol Summary: FXR-bla cells were dispensed at 5000 cells/5uL/well in 1536-well black wall/clear bottom plates using a Multidrop Combi (Thermo Fisher Scientific, Waltham, MA) dispenser. After the assay plates were incubated at 37 C and 5% CO2 for 5 h, 23 nL of compounds dissolved in DMSO, positive controls or DMSO only was transferred to the assay plate by a Pintool station (Kalypsys, San Diego, CA). The assay plates were incubated at 37C for 16 h. After 1 uL of LiveBLAzerTM B/G FRET substrate was added using a Bioraptr Flying Reagent Dispenser (FRD) workstation (Beckman Coulter, Indianapolis, IN), the plates were incubated at room temperature for 2 h, and fluorescence intensity was measured by an Envision plate reader (PerkinElmer, Shelton, CT). For cell viability readout that measures cytotoxicity, 4uL/well of CellTiter-Glo reagent was added into the assay plates using a Bioraptr FRD. After 30 min incubation at room temperature, the luminescence intensity in the plates was measured using a ViewLux plate reader (PerkinElmer).
% is scaled to controls: 0 for no effect and ±100 for the full control effect; potency is read from the fitted curve at half-maximal effect.

| Structure (SMILES) | Potency | viability change, negative = cytotoxic |
| --- | --- | --- |
| OCC1CO1 (stereo not given) | inactive |  |
| C=C(Cl)Cl |  | 18.1% [at 81.1 µM] (inactive) |
| CN1CC[C@]23c4c5ccc(O)c4O[C@H]2[C@@H](O)C=C[C@H]3[C@H]1C5 |  | -16.3% [at 81.1 µM] (inactive) |
| OCCCl |  | 5.2% (inactive) |
| CCSCc1ccccc1OC(=O)NC |  | 0.633% (inactive) |
| COc1ccc2c(c1OC)C(=O)O[C@H]2[C@@H]1c2cc3c(cc2CCN1C)OCO3 |  | -0.416% (inactive) |
| CC(C)CCCCCCCOC(=O)c1ccccc1C(=O)OCCCCCCCC(C)C |  | 0.159% (inactive) |
| CN(C)N |  | 0.397% (inactive) |
| Nc1cc(Cl)cc(C(=O)O)c1Cl | inactive |  |
| Cc1ccccc1 |  | -4.55% (inactive) |
| CCOc1cccc(C2(N3CCN(c4ccccc4)CC3)CCC(C)CC2)c1 (stereo not given) |  | 0.0617% (inactive) |
| COP(=O)(OC)OC(Br)C(Cl)(Cl)Br (stereo not given) | inactive |  |
| CCC(C)(C)O |  | 3.52% (inactive) |
| CN1C(=O)CN=C(c2ccccc2)c2cc([N+](=O)[O-])ccc21 |  | 10.1% (inactive) |
| [Cl-].[Cl-].[Hg+2] | 2.74 µM (active) and 9.77 µM (active) |  |
| CCCCCCCCCCCCN(C)C |  | -14.1% (inactive) |
| CCOP(=O)(SC(C)CC)N1CCSC1=O (stereo not given) |  | 8.3% (inactive) |
| O=C(NCNC(=O)NC1C(=O)NC(=O)N1CO)NC1C(=O)NC(=O)N1CO (stereo not given) |  | 8.24% (inactive) |
| C[C@]12CC[C@H]3[C@@H](CCC4=CC(=O)CC[C@@H]43)[C@@H]1CC[C@@H]2OC(=O)CCc1ccccc1 |  | 8.58% (inactive) |
| O=C(O)C(O)C(O)C(=O)O (stereo not given) |  | -1.01% (inactive) |

| Structure (SMILES) | Potency | viability change, negative = cytotoxic |
| --- | --- | --- |
| C=CC(=O)NC(C)(C)CC(C)=O |  | -3.1% (inactive) |
| Nc1ccccc1C(=O)OCCc1ccccc1 | inactive |  |
| CC(C)CCON=O |  | 9.87% (inactive) |
| FC(Cl)(Cl)C(F)(Cl)Cl |  | -7.97% [at 81.1 µM] (inactive) |
| CN(C1CCCCC1)C1CCCCC1 |  | 7.02% (inactive) |
| CC(C)(C)c1ccc(CCOc2ncnc3ccccc23)cc1 |  | -10.7% (inactive) |
| O=C(O)c1cc(Cl)ccc1Cl |  | -0.789% (inactive) |
| N#CC(C#N)=C(C#N)C#N |  | -0.686% [at 81.1 µM] (inactive) |
| C[C@H]1[C@@H]2Cc3ccc(O)cc3[C@@]1(C)CCN2C |  | -29.2% [at 232 µM] (inactive) |
| Clc1ccc(Cl)c(Cl)c1 | inactive |  |
| CC(C)c1ccc(NC(=O)N(C)C)cc1 |  | 11.9% (inactive) |
| O=S(=O)(Cl)Cl |  | 57.7% (inactive) |
| CCOC(=O)c1cn2nc(OP(=S)(OCC)OCC)cc2nc1C |  | 23.1% (inactive) |
| COC1CC(=C(c2cccs2)c2cccs2)C[N+](C)(C)C1 (stereo not given) |  | 9.55% (inactive) |
| Cc1ccc(N)c(C)c1 | inactive |  |
| OC[P+](CO)(CO)CO |  | -9.78% (inactive) |
| CCC(C)(C)c1ccc(O)c(C(C)(C)CC)c1 | inactive and 24.5 µM (active) |  |
| NC(=O)CF |  | 1.44% (inactive) |
| C[N+]1(CCC(C(N)=O)(c2ccccc2)c2ccccc2)CCCCC1 |  | 18.1% (inactive) |
| CCc1cnc(C2=NC(C)(C(C)C)C(=O)N2)c(C(=O)O)c1 (stereo not given) | inactive |  |
